Calls of active or inactive are those of the source. Rule for the calls: active = hit-call score of the fitted dose curve at least 0.9, where 1 is the maximum; inactive = score below 0.9.

Here are results for three molecules from PubChem BioAssay (EPA / NIEHS).

Details in all cases: mRNA level, 48 h; actives raise or lower the signal
Read-out in assay [1]: JUN Transcription Factor, JUN (gene 3725)
The experiment in a line: LTEA_HepaRG_JUN: Life Technologies and Expression Analysis (LTEA) Assay for JUN Transcription Factor using HepaRG (AID 2283513). The gist of the method: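 mRNA measured by TaqMan qRT-PCR after 48 h chemical exposure of HepaRG cultures; normalization to three housekeeping genes. Duplicate eight-point half-log curves from 100 uM in 0.5% DMSO; gain or loss fitted against DMSO baseline.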

Read-out in assay [2]: Lipase C (LIPC), LIPC (gene 3990)
Kind of assay: LTEA_HepaRG_LIPC: Life Technologies and Expression Analysis (LTEA) Assay for Lipase C (LIPC) using HepaRG (AID 2283514). The gist of the method:
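In this multiplexed gene-expression screen, human HepaRG cultures received test chemicals for 48 h across eight concentrations with 100 uM highest, in duplicate. Values reflect LIPC mRNA induction or suppression versus DMSO vehicle, from normalized qRT-PCR.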

Read-out in assay [3]: Lipoprotein lipase (LPL), LPL (gene 4023)
The experiment in a line: LTEA_HepaRG_LPL: Life Technologies and Expression Analysis (LTEA) Assay for Lipoprotein lipase (LPL) using HepaRG (AID 2283515). In outline:
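Concentration-response testing used half-log steps from 100 uM in 0.5% DMSO on human HepaRG cells, 48 h, duplicate wells. Phenobarbital 1 mM served as induction control; LPL mRNA was normalized to ACTB, GAPDH, POLR2A.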

Read-out in assay [4]: MicroRNA 122 (MIR122), gene 406906
Kind of assay: LTEA_HepaRG_MIR122: Life Technologies and Expression Analysis (LTEA) Assay for MicroRNA 122 (MIR122) using HepaRG (AID 2283516). Note: the transcript read is the microRNA miR-122. The gist of the method: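 Expression measured by microfluidic qRT-PCR with three housekeeping genes for normalisation, after 48 h treatment of HepaRG cultures. Eight concentrations (top 100 uM, half-log steps, 0.5% DMSO vehicle) in duplicate; gain or loss fitted relative to vehicle.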

Read-out in assay [5]: matrix metalloproteinase-10 (MMP10), MMP10 (gene 4319)
The experiment in a line: LTEA_HepaRG_MMP10: Life Technologies and Expression Analysis (LTEA) Assay for matrix metalloproteinase-10 (MMP10) using HepaRG (AID 2283517). The gist of the method: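 In differentiated HepaRG cultures kept in 0.5% DMSO, test chemicals act for 48 h over an eight-point range with a top dose of 100 uM. Expression is then quantified by TaqMan RT-PCR against ACTB, GAPDH and POLR2A.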

Read-out in another assay: MYC, MYC (gene 4609)
Kind of assay: LTEA_HepaRG_MYC: Life Technologies and Expression Analysis (LTEA) Assay for MYC using HepaRG (AID 2283518). In outline:
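MYC transcript changes, up or down relative to 0.5% DMSO, from TaqMan qRT-PCR normalized to three housekeeping genes. Human HepaRG cultures received chemicals for 48 h at eight half-log concentrations up to 100 uM, in duplicate.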

Read-out in assay [6]: matrix metalloproteinase-3 (MMP3), MMP3 (gene 4314)
The experiment in a line: LTEA_HepaRG_MMP3: Life Technologies and Expression Analysis (LTEA) Assay for matrix metalloproteinase-3 (MMP3) using HepaRG (AID 2283519). In outline:
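Human liver HepaRG cultures received chemicals (top concentration 100 uM, 0.5% DMSO) for 48 h in duplicate. MMP3 mRNA induction or loss was then assessed via TaqMan qRT-PCR with housekeeping-gene normalisation.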

Read-out in assay [7]: Paternally Expressed 10 (PEG10), PEG10 (gene 23089)
The experiment in a line: LTEA_HepaRG_PEG10: Life Technologies and Expression Analysis (LTEA) Assay for Paternally Expressed 10 (PEG10) using HepaRG (AID 2283520). In outline: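 PEG10 transcript measured by Fluidigm qRT-PCR, normalized to three housekeeping genes, in HepaRG cells treated 48 h (highest 100 uM, half-log steps, 0.5% DMSO vehicle). Cells plated 48 h before switching to serum-free induction medium.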

Read-out in assay [8]: Nuclear factor NF-kappa-B p105 subunit (Homo sapiens) (UniProt P19838)
The experiment in a line: LTEA_HepaRG_NFKB1: Life Technologies and Expression Analysis (LTEA) Assay for Nuclear Factor Kappa B Subunit 1 (NFKB1) using HepaRG (AID 2283521).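 Note: TaqMan qRT-PCR transcript normalised to ACTB GAPDH and POLR2A housekeeping genes.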 The gist of the method:
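Differentiated human HepaRG cells in serum-free induction medium with 0.5% DMSO were exposed for 48 h to eight half-log concentrations, top 100 uM, in duplicate. NFKB1 mRNA measured by Fluidigm TaqMan qRT-PCR, normalised to ACTB, GAPDH and POLR2A; bidirectional fit versus DMSO.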

Read-out in assay [9]: Protein phosphatase 2A (PPP2R4), PTPA (gene 5524)
Kind of assay: LTEA_HepaRG_PPP2R4: Life Technologies and Expression Analysis (LTEA) Assay for Protein phosphatase 2A (PPP2R4) using HepaRG (AID 2283522). In outline:
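Expression was quantified by Fluidigm qRT-PCR normalised to three housekeeping genes after 48 h treatment. Human HepaRG cells received an 8-point series from 100 µM downward by half-logs, in duplicate with 0.5% DMSO vehicle and 1 mM phenobarbital as induction control.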

Read-out in assay [10]: Phosphatase and tensin (PTEN), PTEN (gene 5728)
The experiment in a line: LTEA_HepaRG_PTEN: Life Technologies and Expression Analysis (LTEA) Assay for Phosphatase and tensin (PTEN) using HepaRG (AID 2283523). The gist of the method: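 Expression of PTEN is quantified in the human liver line HepaRG following two days of dosing (top concentration 100 uM, half-log dilutions, 0.5% DMSO). Values derive from bidirectional curve fitting relative to DMSO controls.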

Read-out in assay [11]: solute carrier (SLC22A1), SLC22A1 (gene 6580)
The experiment in a line: LTEA_HepaRG_SLC22A1: Life Technologies and Expression Analysis (LTEA) Assay for solute carrier (SLC22A1) using HepaRG (AID 2283524). In outline:
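Transcript induction or suppression of SLC22A1 in human HepaRG cultures is scored after 48 h chemical treatment, with DMSO (0.5%) as baseline for bidirectional fitting. Concentrations span eight half-log points topping at 100 uM.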

Read-out in assay [12]: Pyruvate Dehydrogenase Kinase 4 (PDK4), PDK4 (gene 5166)
The experiment in a line: LTEA_HepaRG_PDK4: Life Technologies and Expression Analysis (LTEA) Assay for Pyruvate Dehydrogenase Kinase 4 (PDK4) using HepaRG (AID 2283525). The gist of the method:
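Eight-point, half-log concentration series (max 100 uM, 0.5% DMSO) applied to differentiated HepaRG cells for 48 h in duplicate. Endpoint: PDK4 mRNA induction or repression by qRT-PCR against DMSO baseline.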

Read-out in assay [13]: NAD(P)H dehydrogenase [quinone] 1 (NQO1), NQO1 (gene 1728)
The experiment in a line: LTEA_HepaRG_NQO1: Life Technologies and Expression Analysis (LTEA) Assay for NAD(P)H dehydrogenase [quinone] 1 (NQO1) using HepaRG (AID 2283526). The gist of the method: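 NQO1 transcript induction or loss measured by TaqMan qRT-PCR, referenced to three housekeeping genes and fitted bidirectionally against 0.5% DMSO. HepaRG cultures exposed 48 h, duplicate, eight-point half-log series, top 100 uM.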

Read-out in assay [14]: Nuclear factor erythroid 2-related factor 2 (Homo sapiens) (UniProt Q16236)
The experiment in a line: LTEA_HepaRG_NFE2L2: Life Technologies and Expression Analysis (LTEA) Assay for Nuclear factor erythroid 2-related factor 2 (NFE2L2) Transcription Factor using HepaRG (AID 2283527).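 Note: TaqMan qRT-PCR transcript level normalised to ACTB GAPDH and POLR2A housekeeping genes.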 The gist of the method: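 Human liver HepaRG line treated in duplicate for 48 h with an eight-point series topping at 100 uM. Gene expression of NFE2L2 by qRT-PCR, bidirectionally fitted against the vehicle control.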

Read-out in assay [15]: succinate dehydrogenase complex iron sulfur subunit B (SDHB), SDHB (gene 6390)
Kind of assay: LTEA_HepaRG_SDHB: Life Technologies and Expression Analysis (LTEA) Assay for succinate dehydrogenase complex iron sulfur subunit B (SDHB) using HepaRG (AID 2283528). In outline: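 HepaRG cells (~100,000/well, plated 48 h) exposed in duplicate for 48 h in serum-free induction medium to 8-point half-log series from 100 uM in 0.5% DMSO; mRNA by qRT-PCR normalised to ACTB, GAPDH, POLR2A; bidirectional fit versus DMSO.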

Read-out in assay [16]: Signal transducer and activator of transcription 3 (Homo sapiens) (UniProt P40763)
Kind of assay: LTEA_HepaRG_STAT3: Life Technologies and Expression Analysis (LTEA) Assay for Signal transducer and activator of transcription (STAT3) using HepaRG (AID 2283529). In outline: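 In this transcriptional endpoint, HepaRG cultures receive test chemicals at up to 100 uM for 48 h, tested in duplicate. STAT3 mRNA is normalized to ACTB, GAPDH and POLR2A.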

Read-out in assay [17]: solute carrier (SLCO1B1), SLCO1B1 (gene 10599)
The experiment in a line: LTEA_HepaRG_SLCO1B1: Life Technologies and Expression Analysis (LTEA) Assay for solute carrier (SLCO1B1) using HepaRG (AID 2283530). The gist of the method: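 SLCO1B1 transcript levels were quantified by TaqMan qRT-PCR using three housekeeping genes for normalization. This followed 48 h chemical exposure (100 uM top, half-log, 8 points, 0.5% DMSO) of HepaRG liver cells, with gain or loss fitted relative to DMSO.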

Read-out in assay [18]: sulfotransferase 2A1 (SULT2A1), SULT2A1 (gene 6822)
Kind of assay: LTEA_HepaRG_SULT2A1: Life Technologies and Expression Analysis (LTEA) Assay for sulfotransferase 2A1 (SULT2A1) using HepaRG (AID 2283531). The gist of the method:
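Expression change of SULT2A1, by qRT-PCR with three housekeeping-gene normalization, was scored bidirectionally versus DMSO. Cells: differentiated HepaRG, dosed in duplicate for 48 h across 8 points, highest 100 µM, half-log dilution, 0.5% DMSO.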

Read-out in assay [19]: Transforming Growth Factor (TGFA), TGFA (gene 7039)
Kind of assay: LTEA_HepaRG_TGFA: Life Technologies and Expression Analysis (LTEA) Assay for Transforming Growth Factor (TGFA) using HepaRG (AID 2283532). The gist of the method:
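Gene expression of TGFA was quantified by qRT-PCR after human HepaRG cells were treated for 48 h with test chemicals (eight concentrations, highest 100 uM, 0.5% DMSO). Activity in either direction was fitted relative to DMSO.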

Nuclear factor erythroid 2-related factor 2 (Homo sapiens), sequence (Q16236 whole entry, looked up): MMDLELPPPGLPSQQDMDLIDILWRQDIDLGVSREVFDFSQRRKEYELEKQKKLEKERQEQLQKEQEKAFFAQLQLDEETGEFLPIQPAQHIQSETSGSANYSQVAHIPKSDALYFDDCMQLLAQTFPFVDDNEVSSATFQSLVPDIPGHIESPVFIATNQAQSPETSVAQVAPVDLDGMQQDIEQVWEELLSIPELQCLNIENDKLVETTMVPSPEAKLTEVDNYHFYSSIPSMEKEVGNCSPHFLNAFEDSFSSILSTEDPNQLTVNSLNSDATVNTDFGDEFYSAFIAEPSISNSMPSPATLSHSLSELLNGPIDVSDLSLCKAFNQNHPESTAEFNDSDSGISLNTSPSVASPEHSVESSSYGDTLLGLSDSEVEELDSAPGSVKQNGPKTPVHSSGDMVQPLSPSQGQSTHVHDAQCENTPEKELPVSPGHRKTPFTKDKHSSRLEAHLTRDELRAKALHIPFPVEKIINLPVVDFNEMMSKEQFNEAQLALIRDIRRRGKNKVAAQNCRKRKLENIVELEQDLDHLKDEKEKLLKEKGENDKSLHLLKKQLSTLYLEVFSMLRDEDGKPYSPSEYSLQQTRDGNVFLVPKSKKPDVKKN
Signal transducer and activator of transcription 3 (Homo sapiens), sequence (P40763 whole entry, looked up): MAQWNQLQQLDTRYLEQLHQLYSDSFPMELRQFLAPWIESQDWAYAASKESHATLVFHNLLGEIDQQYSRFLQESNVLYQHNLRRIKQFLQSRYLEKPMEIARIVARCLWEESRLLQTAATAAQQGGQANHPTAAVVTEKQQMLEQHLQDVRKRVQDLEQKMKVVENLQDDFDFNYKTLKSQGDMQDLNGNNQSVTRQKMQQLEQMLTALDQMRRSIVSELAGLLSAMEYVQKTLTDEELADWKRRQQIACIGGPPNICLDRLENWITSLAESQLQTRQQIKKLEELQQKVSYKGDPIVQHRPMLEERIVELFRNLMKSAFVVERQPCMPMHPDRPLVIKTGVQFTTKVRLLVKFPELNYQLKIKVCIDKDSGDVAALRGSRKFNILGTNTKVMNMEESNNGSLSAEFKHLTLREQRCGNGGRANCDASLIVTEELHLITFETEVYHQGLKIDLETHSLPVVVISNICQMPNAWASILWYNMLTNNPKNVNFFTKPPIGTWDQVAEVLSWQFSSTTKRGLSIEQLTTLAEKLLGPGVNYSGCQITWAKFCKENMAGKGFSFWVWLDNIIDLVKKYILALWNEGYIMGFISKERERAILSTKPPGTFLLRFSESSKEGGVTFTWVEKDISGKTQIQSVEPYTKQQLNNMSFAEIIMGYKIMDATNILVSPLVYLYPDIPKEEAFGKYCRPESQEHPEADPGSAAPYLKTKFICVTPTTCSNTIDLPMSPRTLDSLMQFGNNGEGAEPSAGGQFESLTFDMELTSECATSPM
Nuclear factor NF-kappa-B p105 subunit (Homo sapiens), sequence (P19838 whole entry, looked up): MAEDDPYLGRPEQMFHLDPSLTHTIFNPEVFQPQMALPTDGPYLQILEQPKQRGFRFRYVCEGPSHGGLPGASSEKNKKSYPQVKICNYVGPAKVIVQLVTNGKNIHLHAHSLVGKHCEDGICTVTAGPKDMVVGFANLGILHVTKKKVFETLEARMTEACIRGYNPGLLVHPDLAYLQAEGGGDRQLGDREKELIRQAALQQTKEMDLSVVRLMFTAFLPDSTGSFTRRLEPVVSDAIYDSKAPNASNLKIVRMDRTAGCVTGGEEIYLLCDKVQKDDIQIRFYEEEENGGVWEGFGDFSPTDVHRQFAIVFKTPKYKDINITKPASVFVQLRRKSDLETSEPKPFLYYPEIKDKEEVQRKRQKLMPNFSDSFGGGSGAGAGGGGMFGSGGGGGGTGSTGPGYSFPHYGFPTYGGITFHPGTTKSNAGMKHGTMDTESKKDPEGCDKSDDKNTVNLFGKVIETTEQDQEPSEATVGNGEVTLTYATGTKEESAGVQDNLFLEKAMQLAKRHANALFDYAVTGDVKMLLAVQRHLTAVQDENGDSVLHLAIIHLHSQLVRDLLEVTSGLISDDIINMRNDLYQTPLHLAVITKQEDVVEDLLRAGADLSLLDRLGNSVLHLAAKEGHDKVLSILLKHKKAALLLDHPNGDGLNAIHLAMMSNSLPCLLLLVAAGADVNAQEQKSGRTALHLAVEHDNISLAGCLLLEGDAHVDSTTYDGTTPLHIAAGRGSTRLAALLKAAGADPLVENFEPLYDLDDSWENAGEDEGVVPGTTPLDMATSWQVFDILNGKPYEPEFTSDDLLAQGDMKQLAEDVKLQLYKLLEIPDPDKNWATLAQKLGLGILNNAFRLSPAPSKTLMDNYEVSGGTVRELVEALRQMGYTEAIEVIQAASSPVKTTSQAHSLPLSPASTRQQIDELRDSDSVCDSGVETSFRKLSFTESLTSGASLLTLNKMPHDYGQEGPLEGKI

A word on the AC50: it is the concentration giving half of the maximal activity seen. `CCC(C)(C)C(=O)OC1=C(c2ccc(Cl)cc2Cl)C(=O)OC12CCCCC2`: the outcome in assay [1] is “inactive”; in assay [2], “inactive”; in assay [4], “inactive”; in assay [5], “inactive”; with MYC, MYC (gene 4609) it was “inactive”; in assay [6], “inactive”. The molecule was classed as inactive in [7], in assay [8], in assay [9], in assay [10], in assay [11] and in assay [12]. For the same molecule, the outcome in assay [13], in [14], in assay [15], in assay [16], in assay [17] and in assay [18] was inactive. The result in [19] was inactive. In addition, the AC50 in assay [3] was 40.8 µM (active).

For `CCCN(CCC)c1c([N+](=O)[O-])cc(C(F)(F)F)cc1[N+](=O)[O-]`, the outcome is “inactive” in assay [1]; “inactive” in [2]; “inactive” in assay [3]; “inactive” in assay [4]; “inactive” in [5]; “inactive” in the assay with MYC, MYC (gene 4609). Besides, the call in assay [6], in assay [7], in [8], in assay [9], in [10] and in assay [11] was inactive. The outcome in assay [12], in [13], in assay [14], in assay [15], in assay [16] and in assay [17] was inactive. The call in assay [18] and in assay [19] was inactive.

Take `COP(=O)(OC)OC=C(Cl)Cl`: the outcome in [1] is “inactive”; in assay [2], “inactive”; in assay [3], “inactive”; in assay [4] it was “inactive”; in assay [5], “inactive”; in the assay with MYC, MYC (gene 4609), “inactive”. Moreover, the outcome in [6], in assay [7], in [8], in assay [9], in [10] and in assay [11] was inactive. The molecule was classed as inactive in assay [12], in assay [13], in assay [14], in assay [15], in assay [16] and in assay [17]. Further, the molecule was classed as inactive in assay [18] and in assay [19].
